Source: PubChem BioAssay (NCATS)
Records with an inconclusive call do not appear. Where a call stands in place of a potency, no number is given. Values without a mark were called inactive. Active and inactive are the calls of the source. The call rests on the fitted dose curve; in most records, active means well fitted inhibition curve with a large enough effect; inconclusive means small, poorly fitted or top-dose-only effect; inactive means flat fitted curve, though single readings scatter.

assay: P-glycoprotein substrates identified in KB-8-5-11 adenocarcinoma cell line, qHTS therapeutic library screen (AID 1346987); conditions: KB-8-5-11 (P-gp overexpressing) viability, CellTiter-Glo, 72 h; series mostly up to 44.5 µM; further: nearly all actives have a fitted effect of over 65% in size
Outline: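 Steps: plate 500 KB-8-5-11 cells/well in DMEM + 10% FCS (colchicine removed); pin compounds in dose-response; incubate 72 h, 37 degree C, 5% CO2; add CellTiter-Glo, 5 min; read luminescence.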
Potency means the concentration at half of the fitted maximal effect.

| SMILES | Potency | activity change, negative = cytotoxicity | outcome |
| --- | --- | --- | --- |
| CC(=O)O[C@@H]1c2c(C)coc2C(=O)[C@@]23O[C@@H]2CC[C@H](C)[C@@]13C | inactive |  |  |
| O=C(OC[C@H]1O[C@H](O[C@]2(CO)O[C@H](CO)[C@@H](O)[C@@H]2O)[C@H](O)[C@@H](O)[C@@H]1O)c1ccccc1 | inactive |  |  |
| N#C[C@@H]1C[C@H](F)CN1C(=O)CNC1[C@H]2CN(C(=O)c3ccc(F)cc3)C[C@@H]12 (some centres undefined) | inactive |  |  |
| C=C[C@H]1CN2CC[C@H]1C[C@@H]2C(O)c1ccnc2ccc(OC)cc12 (some centres undefined) | inactive |  |  |
| CC(C)CNCc1ccc(-c2ccccc2S(=O)(=O)N2CCCC2)cc1 | inactive |  |  |
| CCC(C)C(=O)OC1CC(O)C23C4OCC5(C(O)CC2C1(C)C(O)O4)C3C(=O)C(O)C1(C)C(O)(c2ccoc2)CC2OC251 (centres undefined) | inactive |  |  |
| O=C(Nc1ccccc1)N1CCN(Cc2ccc3ccccc3n2)CC1 | inactive |  |  |
| NC[C@@](O)(c1ccc(Cl)cc1)c1ccc(-c2cn[nH]c2)cc1 | 9200 nM (active) |  |  |
| Cc1ccccc1NC(=O)Nc1ccc(CC(=O)N(C)[C@@H](CC(C)C)C(=O)NCC[C@H](NC(=O)[C@@H]2CCCN2S(=O)(=O)c2cc(Cl)cc(Cl)c2)C(=O)O)cc1 | inactive |  |  |
| COc1cc2c(cc1O)CC[C@H]1[C@@H]2CC[C@]2(C)[C@H](O)CC[C@@H]12 | 1300 nM (active) |  |  |
| Cc1[nH]c2ccccc2c1CCNC(=O)c1ccccc1F | inactive |  |  |
| C/C=C/C(O)C1OC(=O)CC1Nc1ccc(C(=O)O)cc1 (centres undefined) | inactive |  |  |
| CC(C)(C)NCCCNC(=O)c1cccc(Br)c1 | inactive |  |  |
| CC[C@H]1OC(=O)[C@](C)(F)C(=O)[C@H](C)[C@@H](O[C@@H]2O[C@H](C)C[C@H](N(C)C)[C@H]2O)[C@](C)(OC)C[C@@H](C)C(=O)[C@@H](C)[C@H]2N(CCCCn3cc(-c4cccc(N)c4)nn3)C(=O)O[C@]12C | inactive |  |  |
| CNC(=O)c1ccccc1Nc1nc(Nc2ccc(N3CCNCC3)cc2)ncc1Cl | 461 nM (active) |  |  |
| CC(=O)O[C@@H]1[C@H](O)[C@@H](O[C@@H]2O[C@@H](C)[C@H](O[C@@H]3OC[C@@H](O)[C@H](O[C@@H]4OC[C@@H](O)[C@H](O)[C@H]4O)[C@H]3O)[C@@H](O[C@@H]3O[C@H](CO)[C@@H](O)[C@H](O)[C@H]3O)[C@H]2O)[C@H](OC(=O)[C@]23CCC(C)(C)C[C@H]2C2=CCC4[C@@]5(C)CC[C@H](O[C@@H]6O[C@H](C(=O)O)[C@@H](O)[C@H](O[C@@H]7OC[C@@H](O)[C@H](O)[C@H]7O)[C@H]6O[C@@H]6O[C@H](CO)[C@H](O)[C@H](O)[C@H]6O)[C@@](C)(C=O)C5CC[C@@]4(C)[C@]2(C)CC3)O[C@@H]1C (some centres undefined) |  | 9.26% [at 5.11 µM] |  |
| O=C(/C=C/c1cccc(S(=O)(=O)Nc2ccccc2)c1)NO | 2820 nM (active) |  |  |
| CC[C@H](NC(=O)[C@H](CS(=O)(=O)CC1CC1)N[C@@H](c1ccc(F)cc1)C(F)(F)F)C(=O)C(=O)NC1CC1 | inactive |  |  |
| COc1ccc(C(=O)n2c(C)c(Cc3cccc(O[C@@H](C)C(=O)O)c3)c3cc(OC(F)(F)F)ccc32)cc1 | inactive |  |  |
| CC1(C)CC(=O)C2=C(C1)NC(=S)NC2c1cccc(O)c1 (centres undefined) | 5800 nM (active) |  |  |

| SMILES | Potency | activity change, negative = cytotoxicity | outcome |
| --- | --- | --- | --- |
| O=C(c1cn(Cc2cncn2Cc2ccc(Br)cc2)cc1-c1cccc2ccccc12)N1CCOCC1 | 4110 nM (active) |  |  |
| Nc1ncnc2c1nc(N)n2[C@@H]1O[C@H](CO)[C@@H](O)[C@H]1O | 1160 nM (active) |  |  |
| CC(C)(O)/C=C/C1=CC(=O)[C@@](C)(O)C[C@H]1O | inactive |  |  |
| O=C(CO)[C@@H](O)[C@H](O[C@@H]1O[C@H](CO)[C@H](O)[C@H](O)[C@H]1O)[C@H](O)CO | inactive |  |  |
| O=C(COc1cccc2c(=O)[nH]ccc12)c1ccccc1 | inactive |  |  |
| Nc1nc2c(ncn2[C@@H]2O[C@H](CO)[C@@H](O)[C@H]2O)c(=O)[nH]1 | inactive |  |  |
| O=C(OCC1=CC(O)C2C=CO[C@@H](O[C@@H]3O[C@H](CO)[C@@H](O)[C@H](O)[C@H]3O)C12)c1ccccc1 (some centres undefined) | inactive |  |  |
| C=C1CCCC2(C)CC3(OC)OC(=O)C(C)=C3CC12 (centres undefined) | inactive |  |  |
| CC(C)c1ccc2c(c1)C(=O)CC1[C@@](C)(C(=O)O)CCC[C@]21C (some centres undefined) | inactive |  |  |
| C=CC1(C)C=C2CCC3C(C)(C)C(O[C@@H]4O[C@@H](CO)[C@H](O)[C@H]4O)CCC3(C)C2CC1O[C@@H]1O[C@H](C)[C@H](O)[C@H](O)[C@H]1O (some centres undefined) | inactive |  |  |
| CC(Oc1ccc2[nH]nc(/C=C/c3cnn(CCO)c3)c2c1)c1c(Cl)cncc1Cl (centres undefined) | 1030 nM (active) |  |  |
| O=C1N=C(N2CCOCC2)CN1c1ccc(Cl)cc1 | inactive |  |  |
| COc1ccc(CC2C(=O)NC(C)C(=O)N(C)C3Cc4ccc(cc4)Oc4cc(ccc4OC4OC(CO)C(O)C(O)C4O)CC(C(=O)NC(C)C(=O)NC(C)C(=O)N2C)N(C)C3=O)cc1 (centres undefined) |  | -5.43% [at 9.29 µM] |  |
| C=C(CO)C12OC1C1(C)C(=CC2=O)C(O)C(O)CC1C (centres undefined) | inactive |  |  |
| CC1(C)CC[C@]2(C(=O)O[C@@H]3O[C@H](CO)[C@@H](O)[C@H](O)[C@H]3O)CC[C@]3(C)C(=CCC4[C@@]5(C)CC[C@H](O[C@@H]6O[C@H](C(=O)O)[C@@H](O)[C@H](O)[C@H]6O)C(C)(C)C5CC[C@]43C)C2C1 (some centres undefined) |  |  | inactive [at 9.29 µM] |
| C/C=C/C=C/[C@@H]1O[C@](O)([C@H](CC)C(=O)NC/C=C/C=C(\C)[C@@H](OC)[C@@H](C)C2OC(/C=C/C=C/C=C(\C)C(=O)c3c(O)cc[nH]c3=O)[C@H](O)[C@@H]2O)[C@H](O)[C@H](O)C1(C)C (some centres undefined) | inactive |  |  |
| CC1(C)CC[C@]2(C(=O)O)CC[C@]3(C)C(=CCC4[C@@]5(C)CC[C@H](O[C@@H]6O[C@H](CO)[C@@H](O)[C@H](O)[C@H]6O[C@@H]6O[C@H](CO)[C@@H](O)[C@H](O)[C@H]6O)[C@@](C)(CO)C5CC[C@]43C)[C@@H]2C1 (some centres undefined) | inactive |  |  |
| C=C1CCC2C(C(C)(C)O)CCC2(C)CC(O)C(=C)CCC1O (centres undefined) | inactive |  |  |
| Cc1cc(Nc2cc(N3CCN(C)CC3)nc(/C=C/c3ccccc3)n2)n[nH]1 | 7310 nM (active) |  |  |
